# TRPV1 ag: human TRPV1 agonism; activation, % at 8.33 µM; TRPV1-expressing cells, Fluo-8 calcium influx, agonist mode; 320,000 compounds, 0.19% hits; AID 540275; in the data active = activation above about 80%; inconclusive = between about 30% and that limit; also: 0% is about no effect
# Target sequence (Q8NER1 whole entry, looked up): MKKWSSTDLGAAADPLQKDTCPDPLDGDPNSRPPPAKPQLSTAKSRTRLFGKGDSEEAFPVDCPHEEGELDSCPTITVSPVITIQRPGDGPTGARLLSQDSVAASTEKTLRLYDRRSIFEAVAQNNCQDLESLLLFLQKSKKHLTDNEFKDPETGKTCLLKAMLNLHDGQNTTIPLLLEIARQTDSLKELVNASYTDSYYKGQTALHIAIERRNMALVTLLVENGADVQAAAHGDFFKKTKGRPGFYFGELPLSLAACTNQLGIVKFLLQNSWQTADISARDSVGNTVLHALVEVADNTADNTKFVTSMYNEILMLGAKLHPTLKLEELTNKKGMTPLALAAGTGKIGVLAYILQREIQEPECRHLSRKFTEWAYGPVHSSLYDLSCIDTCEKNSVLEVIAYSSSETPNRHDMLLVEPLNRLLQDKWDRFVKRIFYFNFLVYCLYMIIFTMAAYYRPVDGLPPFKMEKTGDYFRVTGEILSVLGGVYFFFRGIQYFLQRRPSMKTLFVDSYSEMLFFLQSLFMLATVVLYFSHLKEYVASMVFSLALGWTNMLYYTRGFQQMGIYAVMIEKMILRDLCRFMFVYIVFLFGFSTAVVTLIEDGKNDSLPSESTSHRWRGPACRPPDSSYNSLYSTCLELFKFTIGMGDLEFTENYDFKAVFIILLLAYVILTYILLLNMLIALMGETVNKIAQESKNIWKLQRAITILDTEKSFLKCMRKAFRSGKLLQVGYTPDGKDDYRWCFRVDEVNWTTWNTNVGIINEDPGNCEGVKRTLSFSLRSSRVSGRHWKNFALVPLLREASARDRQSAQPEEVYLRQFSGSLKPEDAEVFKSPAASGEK
#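 Cells expressing TRPV1 were dye-loaded with Fluo-8 and read kinetically: 10 s baseline, 3 min after compound (agonist portion), then 2 min after EC20 capsaicin (allosteric enhancer portion). Calcium-bound dye fluorescence at 480/520 nm.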
# TRPV1 potentiator: potentiators of human vanilloid receptor 1 (TRPV1); TRPV1-expressing cells, Fluo-8 calcium influx, capsaicin EC20 potentiation; potentiation, % at 8.33 µM; 320,000 compounds, 0.02% hits; in the data active = potentiation above about 80%; inconclusive = between about 30% and that limit; also: 0% is about no effect
#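 Fluo-8 calcium influx in TRPV1-expressing cells, kinetic read (ex 480/em 520 nm). Compound added and read 3 min for agonist activity, followed by capsaicin at EC20 final and 2 min further read for enhancement.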
# TRPML1 inh: blocks the human TRPML1 channel | AID 624415 | Q9GZU1 | activity change, negative = inhibition, % (concentration not given with the values) | 390,000 compounds, 0.02% hits | TRPML1-inducible cells, Ca2+ dye fluorescence, FDSS; active compounds read low; inhibition of EC80 agonist-evoked calcium signal; in the data active = activity change below about -50%; inconclusive = between about -30% and that limit;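 also: stimulus is agonist 54-4 at its EC80 concentration; % is scaled to controls: 0 for no effect and ±100 for the full control effect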
#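 TRPML1-DL cells, Tet-induced overnight (~16 h, 37 °C) at 1,500 cells/well, were loaded with Ca8 no-wash dye plus quencher for 45-90 min at room temperature. Compounds were pinned during FDSS kinetic reading; agonist 54-4 at EC80 (4 uM final) then added.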
# TRPML1 ag: human mucolipin-1 channel agonism. activation, % (test concentration not listed). Q9GZU1. TRPML1-expressing cells, Ca2+ dye fluorescence, FDSS. 410,000 compounds, 0.12% hits; in the data active = activation above about 50%; inconclusive = mostly about 30% to 49%; also: 0% is about no effect
#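 Tetracycline-induced TRPML1-DL cells are seeded and incubated overnight before loading with a no-wash Ca2+ dye and quencher. Agonist activity is taken from the 110 s fluorescence read following compound pin-transfer on an FDSS, before EC80 54-4 challenge.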
# * = called active by the depositor; u = inconclusive; x = no result shown. Rows were chosen to be rich in hits. Some 0.31% of all compounds tested hit in one or more screens of this group.
SMILES,TRPV1 ag,TRPV1 potentiator,TRPML1 inh,TRPML1 ag
CCCCCCC(=O)Nc1ccc(C(=O)N/N=C/c2cccnc2)cc1,86*,13,-2,0
Cc1ccc(S(=O)(=O)Nc2cc(C(F)(F)F)ccc2N2CCOCC2)c(C)c1,23,-8,1,64*
CCc1ccc(/C=N/NC(=O)c2c[nH]c3ccccc23)s1,85*,-14,-1,3
O=C(Nc1ccccc1)C1=C(c2ccccc2)S(=O)(=O)CCS1(=O)=O,1,3,1,2
COc1ccc(/C=N/NC(=O)c2ccc3c(c2)OCO3)c(C(=O)O)c1OC,80*,-8,-2,0
C[n+]1ccc(/C=C/c2cc[n+](C)c3ccccc23)c2ccccc21,x,x,x,-1
CCCCCCCCCCCn1nnnc1N,x,x,-5,1
COc1cccc(C2CC(=O)N(c3ccc(F)cc3)C3=C2C(=O)OC3)c1OC (centres undefined),x,x,-20,0
COc1ccc(-c2nc3c(c(SCC(=O)N4CCCCC4)n2)Cc2cc(Cl)ccc2O3)cc1,x,x,-4,-1
CCc1ccc(NC(=O)Cn2c(=O)n(CCCC(=O)NCc3ccccc3OC)c(=O)c3ccccc32)cc1,x,x,-1,0
NC(=O)c1cc2ccc(O)cc2oc1=NCc1ccccc1,22,1,-15,59*
Cc1cccc(Cn2nnc3ccccc32)c1O,16,17,-6,-1
COC(=O)[C@@H](NC(=O)N1CCN(C(=O)C2COc3ccccc3O2)CC1)C(C)C (some centres undefined),-1,10,-60*,1
COc1ccc(S(=O)(=O)Nc2cc3c(C(C)=O)c(C)oc3c3ccccc23)cc1,u,-7,-14,62*
Cc1cc(NC(=O)c2ccccc2F)ccc1-c1nc2ccccc2s1,x,x,0,0
CC(=O)Oc1ccc(C(=O)Nc2ccc(C3(C#N)CCCC3)cc2)cc1,0,86*,-14,0
Nc1ccc2nc(CCc3ccccc3)[nH]c2c1,24,-7,1,-1
C[C@H]1CN([C@@H](C)CO)C(=O)CCCn2nncc2CO[C@H]1CN(C)S(=O)(=O)c1cccc(F)c1,x,x,-65*,0
CC(C)(C)n1nnnc1C(c1ccccc1)N1CCN(c2ncc(C(F)(F)F)cc2Cl)CC1 (centres undefined),x,x,x,57*
Cc1ccc2oc(C(=O)NCC3CCOCC3)c(C)c2c1,84*,-12,-19,0
Cc1ccc(CN(C(=O)COc2ccc(Cl)c(C)c2)C2CCS(=O)(=O)C2)o1 (centres undefined),x,x,-2,3
O=C(/C=C/c1ccccc1)Nc1cccnc1Cl,84*,-30,-12,-1
COCCn1c(-c2ccc(OC)cc2)nc2ccccc21,0,-7,11,4
COc1ccc(C(=O)Nc2ccc3c(c2)N(C2CCCC2)C(=O)c2ccccc2S3)cc1OC,x,x,-11,1
CCOC(=O)C(/C=C(\C#N)C(=O)OCC)=C(/N)N1CCN(c2ccc(Cl)cc2)CC1,-1,10,-10,69*
SMILES,TRPV1 ag,TRPV1 potentiator,TRPML1 inh,TRPML1 ag
Nc1cc(=O)[nH]c(=O)n1-c1ccc(Cl)cc1,-4,16,-77*,-1
CCC(C)(C)C1CCC(NC(=O)c2ccc(S(=O)(=O)N3CCOCC3)cc2)CC1 (centres undefined),80*,-4,20,2
COc1ccc(Oc2ncnc3c2oc2ccccc23)cc1,x,x,15,2
COc1ccccc1N1CCN(C(=O)c2cnn(-c3cccc(Cl)c3)c2C2CCN(C(=O)OC(C)(C)C)CC2)CC1,x,x,-12,67*
CC(=O)Nc1sc(/C(C#N)=C\c2cccc(Cl)c2)nc1-c1ccc(C)cc1,u,14,-23,77*
O=C(NCc1ccccn1)[C@@H]1C[C@H]1[C@@H](NP(=O)(c1ccccc1)c1ccccc1)c1ccccc1,u,-38,-26,0
Cc1ccc(S(=O)(=O)Nc2ccccc2N2CCOCC2)cc1,6,-3,-9,64*
COc1ccc(C(O)c2nc(-c3ccccc3C)cs2)cc1 (centres undefined),x,x,x,0
O=C(CCSCc1ccccc1F)NCc1ccc(F)cc1,82*,6,25,2
Nn1c(Cc2ccccc2)nc2cc(Cl)ccc2c1=O,1,95*,-15,1
Cc1nc(Nc2cccc(O)c2)c2oc3ccccc3c2n1,15,-29,11,5
CCCCCC[n+]1ccccc1/C=C/c1ccc(N(C)C)cc1,x,x,-1,69*
COc1ccc(CNC(=O)c2ccc(-c3nc(CSc4ccccc4)c(C)o3)cc2)cc1,x,x,7,0
CC(C)/C=C1\CC/C(=C\c2ccc(N(C)C)cc2)C1=O,u,3,-24,64*
COc1cccc2c1C(=O)/C(=C/c1ccc(N(C)C)cc1)C2,x,x,x,0
O=C(CSCc1ccccc1F)NCc1ccc(F)cc1,u,-17,0,0
CCC(=O)N1CCC1(C)C(=O)Nc1ccc2nc(C)ccc2c1 (centres undefined),x,x,x,-1
CCCCc1ccc(NC(=S)Nc2cccnc2)cc1,30,-10,-22,1
O=C(Nc1ccc(N2CCCC2)cc1)c1ccc([N+](=O)[O-])cc1Cl,9,-2,-9,0
CCNc1nc(C)nc2c1oc1ccccc12,u,-11,27,0
COc1ccc(NC(=S)NC(C)C(c2ccccc2)N2CCOCC2)cc1 (centres undefined),-4,5,20,2
COc1ccc(CNC(=O)CCc2nc3cccnc3n2Cc2ccccc2)cc1,x,x,91,2
CCC(CO)Oc1cc(NC(=O)Cc2ccccc2F)c2ncn(C(C)C)c2c1 (centres undefined),x,x,0,0
CCOC(=O)[C@H]1[C@H]2COc3ccc(Cl)cc3[C@@H]2N2C(=O)c3ccccc3NC(=O)[C@@]12C,u,1,43,1
CCOC(=O)[C@H]1[C@H]2COc3ccc(Br)cc3[C@@H]2N2C(=O)c3cc(F)c(F)cc3NC(=O)[C@@]12C,84*,u,4,2
SMILES,TRPV1 ag,TRPV1 potentiator,TRPML1 inh,TRPML1 ag
C/C(CC(=O)Nc1cc(C)ccn1)=N\NC(=O)c1ccc(C)cc1,5,-1,-12,1
O=C(C1=C(O)C(=O)N(c2nccs2)C1c1ccccc1)c1cc2ccccc2o1 (centres undefined),u,4,-2,92*
Cc1ccc2c(c1)C/C(=C/c1ccc(N(C)C)cc1)C2=O,x,x,x,55*
CCS(=O)(=O)N1CCC(C(=O)NC2CCCCCCC2)CC1,0,-2,-6,0
Cc1cccc(-n2c(C)cc(/C=C3\C(=N)N4N=C(CC(C)C)SC4=NC3=O)c2C)c1,0,-3,39,1
Cc1ccc(S(=O)(=O)CCC(=O)OCc2cc(C)ccc2C)cc1,13,-4,-1,4
CC(C)(C)OC(=O)N1CCC(c2c(C(=O)N3CCN(C4CCCCC4)CC3)cnn2-c2cccc(Cl)c2)CC1,x,x,-23,92*
O=C(Nc1ccc(C(F)(F)F)cc1)c1ccc2ncsc2c1,90*,9,19,0
CCOC(=O)c1cn(Cc2ccccc2)c(C(=O)OC(C)(C)C)c1O,x,x,-5,60*
CCOC(=O)[C@H]1[C@H]2COc3ccc(OC)cc3[C@@H]2N2C(=O)c3cc(F)c(F)cc3NC(=O)[C@@]12C,92*,u,1,0
O=C(CCCOc1ccc(Cl)cc1)N1CCCCC1,90*,-14,-1,1

# Compound activity (PubChem BioAssay)
